The list is not random: actives were taken first. Their share in the collection is about 11%.
HCV inh: inhibitors of hepatitis C virus infection | Huh7.5.1 HCVcc-Cre infection, luciferase reporter, 44 h | Potency, µM (titrated, usually from 41.8 µM), for the others: top-dose activity change, negative = inhibition, most hits filed as inhibitors | 340,000 tested, 3.4% active; further: on the % scale 0 is the no-effect control and ±100 the full control effect
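Cells seeded at 1,000/well and cultured 4 h, then compounds added followed by HCVcc-Cre virus (~0.5 moi). After 44 h further culture, luciferase substrate was added, plates held 15 min at room temperature, and luminescence read for 15 sec.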
Pf growth 96h: inhibits malaria parasite growth, 96 h; AID 504834; 320,000 tested, 6.9% active; Potency, µM (doses to about 28.7 µM), inactives show at the highest dose activity change, negative = inhibition, actives largely listed as inhibitors; P. falciparum luciferase reporter growth, 96 h; further: on the % scale 0 is the no-effect control and ±100 the full control effect
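Cell-based qHTS: luciferase-tagged P. falciparum in erythrocytes (2% hematocrit, 0.05% parasitemia final) incubated with compounds for 96 hours, 37 C, 5% CO2; luciferase detection reagent then added and luminescence measured.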
NS1 function inh: influenza NS1 inhibition; Potency, µM (highest dose often 46.1 µM), for inactives: at the top dose activity, positive = more growth; 270,000 tested, 0.4% active; AID 2326; calls by dose curve; further: actives are rising curves; nearly all actives have a fitted effect of over 50% in size
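Growth recovery, yeast-based: influenza A NS1 expressed in S. cerevisiae causes slow growth, and suppressors are detected by OD600. The parent strain without NS1 is used as positive control.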
Vaccinia Venus: vaccinia inhibition (Venus reporter); Vaccinia virus Venus reporter expression, fluorescence; Potency, µM (highest dose often 36.5 µM), for the others: at the highest dose activity change, negative = inhibition, hits mostly inhibitors; 330,000 tested, 0.46% active; AID 720580; calls by dose curve; tested in A549 cells; further: on the % scale 0 is the no-effect control and ±100 the full control effect; nearly all actives have a fitted effect of over 30% in size
VACV mCherry inh: inhibitors of vaccinia virus infection (mCherry reporter signal). 310,000 tested, 0.63% active. Potency, µM (top dose mostly 36.5 µM), for inactives: at the top dose activity change, negative = inhibition, actives largely listed as inhibitors. Vaccinia virus mCherry reporter infection, fluorescence; calls by dose curve; tested in A549 cells; further: on the % scale 0 is the no-effect control and ±100 the full control effect; nearly all actives have a fitted effect of over 35% in size
Pf growth 48h: inhibits P. falciparum growth in the first generation, 48 h. P. falciparum luciferase growth in erythrocytes, 48 h. Potency, µM (top dose mostly 28.7 µM), for inactives: at the top dose activity change, negative = inhibition, actives largely listed as inhibitors. 310,000 tested, 5.9% active; further: on the % scale 0 is the no-effect control and ±100 the full control effect
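Luciferase-expressing parasites in RBCs, 2% Hct / 0.1% parasitemia final; RPMI 1640 + 0.5% Albumax; 37 C, 5% CO2, one generation; luminescence read-out, lower signal = inhibition.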
Active calls of the source: *; i = inactive; ? = inconclusive; · = no result shown; [ ] = dose if it differs, or a comment. Unless noted, the call rests on the fitted dose curve; in most records, active means well fitted inhibition curve with a large enough effect; inconclusive means small, poorly fitted or top-dose-only effect, or another doubt; inactive means no such curve, though single readings can be large or run the other way. Potency means the concentration at half of the fitted maximal effect.

SMILES | HCV inh | Pf growth 96h | NS1 function inh | Vaccinia Venus | VACV mCherry inh | Pf growth 48h
COc1ccc(Nc2nc(N3CCOCC3)nc(N3CCOCC3)n2)c(OC)c1 | ? | -16.9% | 14.3% | · | · | ?
CCOCCCN(Cc1ccco1)S(=O)(=O)c1cc2c(cc1C)NC(=O)CO2 | · | · | · | -6.5% | -7.4% | ·
CCC(=O)NC(c1ccc(N(C)C)cc1)c1c(O)ccc2ccccc12 (stereo not given) | 7.1% | ? | 0.6% | -20.4% | ? | ?
O=C(NCc1cccs1)c1ccc(CSc2nc3ccncc3n2Cc2ccccc2)cc1 | · | · | · | -19.5% | -19.4% | ·
Cc1cccc(C)c1NC(=S)N(CCN(C)C)Cc1cccs1 | 5.0% | ? | · | 2.6% | -6.7% | -3.2%
COC(=O)c1cccc(C23CC4(C2)[C@H](CN(Cc2ccc(C(F)(F)F)cc2)[C@@H]4c2ccccc2)C3c2ccc(C(F)(F)F)cc2)c1 (stereo not given in full) | 1.2%[8.37 µM] | ? | 11.6% | -24.6% | -10.8% | 10.4µM*
CCCCCc1cc(=O)oc2c(C(CCN3CCCCC3)c3ccc4c(c3)OCO4)c(OC)cc(OC)c12 (stereo not given) | ? | 4.65µM* | 8.0% | 14.1µM* | ? | 10.4µM*
CCc1cc(C(c2ccncc2)N2CCN(C)CC2)c(NC(=O)c2ccccc2)s1 (stereo not given) | 20.6% | ? | -3.9% | -9.1% | -22.7% | 13.1µM*
CCC(C)C(NC(=O)C(CC(C)C)NC(=O)C(CO)NC(=O)C1CCC(=O)N1)C(=O)OC (stereo not given) | 22.9% | 7.1% | 6.4% | · | · | 17.1%
COc1ccc(NC(=O)c2[nH]c(C)c(C(C)=O)c2C)cc1S(=O)(=O)Nc1ccc(Br)cc1 | 14.1µM* | ? | 3.7% | 7.9% | 1.5% | ?
COc1cc(C)c(NC(=O)C(=S)NCCc2ccccc2)cc1C | ? | 2.33µM* | -5.1% | -1.4% | -12.4% | 0.8%
C[C@@]12CCC(=O)C=C1C=C[C@H]1[C@H]3CC[C@](O)(CCC(=O)O)[C@]3(C)CC[C@@H]12 | · | 6.42µM* | · | · | · | ?
CN1CCc2nc3ccccc3c(C(=O)OCC(=O)N(CCC#N)c3ccccc3)c2C1 | -21.7% | 13.1µM* | 9.7% | -5.6% | i | ?
O=C(Cn1cnc([N+](=O)[O-])c1)NCc1ccc(F)cc1 | 10.2% | 6.57µM* | 2.9% | -3.8% | · | 0.8%
CCCCC(O)(c1ccc(CC)cc1)C(CN1CCOCC1)c1ccccc1 (stereo not given) | ? | -7.2% | -4.9% | · | · | 1.85µM*
CCC(C)(C)NC(=O)c1sccc1Oc1ccc(F)cc1[N+](=O)[O-] | ? | ? | · | -9.3% | -11.8% | -22.2%
CC(C)c1ccccc1NC(=S)NN(Cc1ccccc1)c1ccccc1 | ? | 11.7µM* | -8.0% | · | · | ?
COc1cc2c(cc1OC)CN(C(=O)CN1C(=O)NC3(CCC(C)CC3)C1=O)CC2 (stereo not given) | -4.6% | ? | · | · | · | ?
CCNC(=O)/C(C#N)=C/c1c(N(Cc2ccccc2)Cc2ccccc2)nc2ccccn2c1=O | 11.2µM* | 13.1µM* | 26.8% | ? | -23.3% | 3.7µM*
CC(=O)N(C1=C(N)C(=O)c2ccccc2C1=O)c1ccccc1 | -23.5% | 9.28µM* | 4.5% | · | · | ?
CN(C)c1ccc(CNc2ncnc3sccc23)cc1 | 1.78µM* | 30.7% | -23.7% | -17.5% | -24.0% | -8.7%
Cc1ccc(C(=O)N2CCOCC2)cc1S(=O)(=O)N1CCCC1 | · | 103.2% | 11.7% | -5.5% | i | 4.9%
c1ccc(Nc2nc(-c3ccccc3)c(-c3ccccc3)s2)cc1 | · | · | · | -14.9% | -13.0% | ·
CC(Sc1nnc(COc2ccc([N+](=O)[O-])cc2)n1-c1ccccc1)C(=O)O (stereo not given) | 17.4% | 9.28µM* | 6.6% | -1.9% | 0.8% | -2.8%
Fc1ccc(CSc2nc3ncc(Br)cc3[nH]2)cc1 | 1.5% | 9.28µM* | 0.0% | -9.5% | · | ·
SMILES | HCV inh | Pf growth 96h | NS1 function inh | Vaccinia Venus | VACV mCherry inh | Pf growth 48h
COc1ccccc1N1CCN(C(=O)CCCCn2c(=O)[nH]c3ccsc3c2=O)CC1 | -20.8% | -14.0% | -3.7% | -15.2% | i | ·
Oc1ccc(C2C(c3ccccc3)=NN=C(c3ccc(Cl)cc3)N2O)c(O)c1 (stereo not given) | ? | 2.62µM* | 18.4% | 3.5% | i | ?
N#Cc1ccc(C(=O)NCC(c2ccco2)N2CCCC2)cc1 (stereo not given) | 14.5% | ? | 7.1% | 2.7% | -9.5% | -25.1%
O=C(NC(=S)Nc1ccccc1)c1cc(-c2ccccc2)nc2ccccc12 | ? | 10.4µM* | ? | -18.7% | ? | ?
COc1ccccc1-c1nnc(NC(=O)CCS(=O)(=O)c2ccccc2)o1 | -4.3% | ? | 16.4% | ? | 8.91µM* | -10.2%
Fc1ccccc1CNc1ncnc2sccc12 | 2.24µM* | 23.0% | -13.0% | 8.1% | -14.1% | 6.9%
COc1ccccc1-n1c(SCC(=O)Nc2ccccc2C)nc(O)cc1=O | -9.3% | -14.5% | ? | -7.2% | -20.2% | 2.62µM*
CC(C)CCOP(N)(=O)Oc1ccccc1 (stereo not given) | 2.4% | 2.08µM* | -4.8% | 3.5% | i | -22.9%
C/C(Cc1ccccc1)=N\NC(=O)c1cc(C(C)(C)C)[nH]n1 | ? | ? | · | 0.0% | -4.0% | 20.0%
CCOC(=O)N1CCN(S(=O)(=O)c2ccc(C(=O)Nc3nnc(C4CC4)o3)cc2)CC1 | -12.8% | ? | -28.1% | 1.1% | -14.8% | 1.3%
CC1=CCC(C(C)(C)O)CC1 (stereo not given) | · | 14.2% | · | · | · | 2.6%
COc1ccc(/C=C2\Cc3ccccc3C2=O)cc1OC | -14.9% | -31.4% | -33.9% | -18.0% | -9.5% | 6.2%
CCc1ccc(NC(=O)C(CC)Sc2nc3cc4c(cc3c(=O)n2Cc2ccco2)OCO4)cc1 (stereo not given) | ? | 2.62µM* | 5.4% | · | · | ·
COCCNC(=O)C1(C)CCN(C(=O)c2cccnc2Oc2ccccc2)C1 (stereo not given) | · | · | · | 31.6µM* | 28.2µM* | ·
CCc1nnc(NC(=O)CSc2nnc(C3CCCCC3)n2-c2ccccc2)s1 | 0.7% | 32.5% | -6.0% | · | · | -4.8%
CCN(CC)S(=O)(=O)c1ccc(OC)c(NC(=O)C(C)Oc2ccc3c(C)cc(=O)oc3c2)c1 (stereo not given) | ? | 9.28µM* | 19.4% | -22.3% | ? | 1.85µM*
CCNc1nc(Oc2ccc(=O)[nH]n2)nc(N2CCOCC2)n1 | 0.3% | -14.9% | 1.2% | · | · | ·
CN1N=C2c3ccccc3CCC2C1c1ccc(Cl)cc1 (stereo not given) | 10.5% | 1.47µM* | 0.3% | -9.8% | i | ?
Oc1ccc(C2Nc3cccc4cccc(c34)N2)c(O)c1 | 1.4% | 1.47µM* | 4.2% | ? | · | 6.57µM*
Cc1ccc(C(=O)N2CCCCC2)cc1S(=O)(=O)N1CCCCCC1 | 3.0% | 8.28µM* | 2.2% | -3.7% | 4.4% | ?

Screening data: PubChem BioAssay, National Center for Advancing Translational Sciences (NCATS)
